A selection: hits, their analogues and other compounds. The true share with any hit is near 10%.
NPR1 antag = human Npr1 receptor antagonism; P16066; HEK293 hNpr1 GloSensor cGMP, ANP-stimulated luminescence; Potency, µM (series often up to 46.3 µM), most hits filed as inhibitors; 1.6% of 76,000 active; AID 1347048; calls by dose curve; further: nearly all actives have a fitted effect of over 60% in size
Target sequence (P16066 whole entry, looked up): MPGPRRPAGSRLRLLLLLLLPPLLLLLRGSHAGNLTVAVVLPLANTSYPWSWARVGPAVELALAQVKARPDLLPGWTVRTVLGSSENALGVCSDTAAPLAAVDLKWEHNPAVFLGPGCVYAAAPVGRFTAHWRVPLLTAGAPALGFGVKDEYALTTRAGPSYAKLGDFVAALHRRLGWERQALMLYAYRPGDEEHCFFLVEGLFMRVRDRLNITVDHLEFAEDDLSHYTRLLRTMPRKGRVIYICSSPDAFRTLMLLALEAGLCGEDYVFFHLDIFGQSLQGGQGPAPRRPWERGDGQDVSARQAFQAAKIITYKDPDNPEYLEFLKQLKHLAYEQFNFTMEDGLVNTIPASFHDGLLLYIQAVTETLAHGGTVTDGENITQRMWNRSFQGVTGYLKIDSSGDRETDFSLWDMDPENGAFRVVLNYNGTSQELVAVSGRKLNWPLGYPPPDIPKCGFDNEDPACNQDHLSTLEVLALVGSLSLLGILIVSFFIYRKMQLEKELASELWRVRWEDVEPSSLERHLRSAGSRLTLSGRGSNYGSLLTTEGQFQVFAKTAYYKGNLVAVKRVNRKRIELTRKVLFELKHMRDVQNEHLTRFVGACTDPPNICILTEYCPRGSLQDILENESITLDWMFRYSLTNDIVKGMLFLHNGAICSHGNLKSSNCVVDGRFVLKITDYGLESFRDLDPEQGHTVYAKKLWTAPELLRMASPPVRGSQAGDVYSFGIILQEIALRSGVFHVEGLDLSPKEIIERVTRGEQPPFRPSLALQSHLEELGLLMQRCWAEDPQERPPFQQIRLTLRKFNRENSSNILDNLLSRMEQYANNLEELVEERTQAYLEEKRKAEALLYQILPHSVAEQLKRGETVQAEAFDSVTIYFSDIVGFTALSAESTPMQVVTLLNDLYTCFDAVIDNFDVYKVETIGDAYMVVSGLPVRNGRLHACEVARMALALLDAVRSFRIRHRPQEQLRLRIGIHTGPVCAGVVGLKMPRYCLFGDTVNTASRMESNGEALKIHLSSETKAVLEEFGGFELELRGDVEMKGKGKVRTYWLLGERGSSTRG
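HEK293 cells stably expressing human Npr1 and cGMP GloSensor pGS-40F, loaded 2 h with 2% GloSensor reagent, given compound 30 min at room temperature. Luminescence read before and 20 min after 0.1 nM hNppA.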
Luciferase inh = Photinus pyralis luciferase inhibition; P08659; purified P. pyralis luciferase, luminescence, biochemical; Potency, µM (highest dose often 115 µM), usual class: inhibitors; 2.5% of 76,000 active; AID 1347043; further: nearly all actives have a fitted effect of over 65% in size
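Luminescence read by CCD imager after adding enzyme (10nM final) to wells holding compound, titrated in qHTS. Substrates 10uM each D-luciferin and ATP; buffer 50mM Tris acetate pH 7.5, 10mM Mg acetate, Tween-20, BSA.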
GPT2 inhibitor = inhibitors of human GPT2 alanine aminotransferase. Q8TD30. Recombinant GPT2, coupled pyruvate oxidase/HRP Amplex Red fluorescence. Potency, µM (doses to about 57.7 µM), usual class: inhibitors. 0.25% of 100,000 active. AID 1671188; further: nearly all actives have a fitted effect of over 60% in size
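Recombinant GPT2 (10ng/uL) with 250uM a-KG and 2mM L-alanine, 30 min at room temperature, in HEPES pH 7.5 buffer. Pyruvate detected by pyruvate oxidase/HRP/Amplex Red fluorescence after 30 min in the dark; AOA (50uM) as positive control.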
3T3 cytotox = kills NIH 3T3 cells. AID 1345082. 4.3% of 94,000 active. NIH 3T3 viability, CellTiter-Glo ATP luminescence, 48-72 h. Potency, µM (titrated, usually from 96.7 µM), hits mostly inhibitors; further: nearly all actives have a fitted effect of over 55% in size
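Cytotoxicity was measured by CellTiter-Glo ATP luminescence after 48 or 72 h compound exposure at 37 °C. Mouse NIH 3T3 fibroblasts were seeded at 400 cells/well and dosed by 23 nL pin transfer.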
HEK cytotox = HEK 293 cell cytotoxicity; HEK 293 viability, ATP luminescence (CellTiter-Glo), 48-72 h; Potency, µM (series often up to 115 µM), most hits filed as inhibitors; 6.6% of 94,000 active; AID 1345083; further: nearly all actives have a fitted effect of over 60% in size
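250 HEK 293 cells/well; compound by pintool; incubated 48 or 72 hr at 37 degree Celsius; CellTiter-Glo added, 10 min RT, luminescence imaged.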
Each line names hits and unclear results; the compound was inactive in the other large screens; ! = a repeat was not active. Unless noted, the call rests on the fitted dose curve; in most records, active means well fitted curve in the direction sought with a large enough effect; inconclusive means small, poorly fitted or top-dose-only effect, or another doubt; inactive means no such curve, though single readings can be large; an effect the other way counts as inactive or inconclusive.

OC1(c2csc(CN3CCN(c4ccccn4)CC3)n2)CCN(Cc2ccc(F)cc2)CC1	3T3 cytotox inconclusive, HEK cytotox inconclusive
CC(C)NC(=O)c1cc(-c2ccccc2F)cc2c1OCCN2Cc1cccnc1	3T3 cytotox 79µM, HEK cytotox 89µM
CCn1cnnc1CC1CCCN(C(=O)NCc2ccccc2)C1 (stereo unspecified)	none (no result: NPR1 antag, Luciferase inh)
COCCNC(=O)C[C@@H]1C[C@@H](C(C)C)[C@H](CNC(=O)C2CC2)C=C1C	3T3 cytotox inconclusive, HEK cytotox inconclusive
COc1cccc(C(=O)N2CCCC2C(=O)N2CCC(N3Cc4cccn4C3=O)CC2)c1 (stereo unspecified)	3T3 cytotox inconclusive (no result: NPR1 antag, Luciferase inh)
O=C(NCc1cccs1)C1CCCN(Cc2cccc(-c3ccc(F)cc3F)c2)C1 (stereo unspecified)	3T3 cytotox inconclusive, HEK cytotox 44.7µM (no result: NPR1 antag, Luciferase inh)
CC(=O)c1ccc(NC(=O)c2cc3n(n2)CC(c2ccc(Br)cc2)OC3)cc1 (stereo unspecified)	NPR1 antag inconclusive, HEK cytotox inconclusive
Cc1nn(CCC#N)c(C)c1[C@@H]1C=C[C@@H](NCc2ccc(F)cc2)C1	none
COCCNc1ncccc1-c1noc([C@@H]2CCCN2Cc2ccncc2)n1	HEK cytotox inconclusive
CC1=C[C@@H](CN2CCN(C)CC2)[C@H](C(C)C)C[C@H]1Cc1nnc(-c2ccc(C)cc2)o1	3T3 cytotox 22µM, HEK cytotox 28µM
O=C(Nc1cc(-c2ccncc2)nn1-c1ccccc1)c1cccc(Br)c1	3T3 cytotox 31.6µM, HEK cytotox inconclusive (no result: NPR1 antag, Luciferase inh)
O=C(NCc1ccco1)c1cc(-c2ccccc2F)cc2c1OCCN2Cc1cccnc1	3T3 cytotox inconclusive, HEK cytotox inconclusive
COc1ccc(C2Cn3nnc(C(=O)N4CCC(C(=O)Nc5cc(C)cc(C)c5)CC4)c3CO2)cc1 (stereo unspecified)	3T3 cytotox 44.7µM, HEK cytotox 35.5µM
CC1Oc2ccc(NC(=O)c3cccs3)cc2CN(Cc2ccccc2)C1=O (stereo unspecified)	3T3 cytotox inconclusive, HEK cytotox 25µM
CC1(c2cccnc2)N(Cc2ccccc2)C(=O)OC12CCN(C(=O)C1CCOCC1)CC2 (stereo unspecified)	3T3 cytotox inconclusive
CCCN(C)c1nccnc1OC1CCN(C(=O)c2ccc(F)cc2)C1 (stereo unspecified)	Luciferase inh 35.5µM, HEK cytotox inconclusive
Cn1nc(-c2ccncc2)cc1NC(=O)c1ccc(Cl)cc1	3T3 cytotox inconclusive, HEK cytotox inconclusive (no result: NPR1 antag, Luciferase inh)
O=C(NCc1cccc(Cl)c1)C1CCCN(Cc2cccc(-c3ccsc3)c2)C1 (stereo unspecified)	3T3 cytotox 40µM, HEK cytotox 32µM (no result: NPR1 antag, Luciferase inh, GPT2 inhibitor)
C=C1CC[C@H]2[C@@H](/C=C(\C)C(=O)[C@@]3(OC(C)=O)C[C@H](C)[C@H](OC(C)=O)[C@@H]3[C@H]1OC(C)=O)C2(C)C	none (no result: NPR1 antag, Luciferase inh, 3T3 cytotox, HEK cytotox)
COc1cccc(CN2CCCCCCNC(=O)[C@@H]3CCC[C@@H]32)c1OC	HEK cytotox inconclusive
COc1ccc(C(=O)N2CCC(c3nc(CCOCC4CCOCC4)no3)C2)cn1 (stereo unspecified)	none (no result: NPR1 antag, Luciferase inh)
COc1cc(OC)cc(C(=O)NC2CCCN(c3cc(-c4ccccc4)[nH]n3)C2)c1 (stereo unspecified)	Luciferase inh 25µM, 3T3 cytotox inconclusive, HEK cytotox 40µM
O=C(O)C1(c2ccccc2)CCN(S(=O)(=O)c2ccccc2)CC1	3T3 cytotox 79.4µM (no result: NPR1 antag, Luciferase inh)
CN1c2cc(C(=O)Nc3ccc(C(N)=O)cc3)ccc2C(=O)N2CCCCC21 (stereo unspecified)	3T3 cytotox inconclusive
CC(=O)N1CCC(Nc2ncccc2-c2cc(-c3ccccc3)nc3c(C)noc23)CC1	3T3 cytotox inconclusive, HEK cytotox 100µM
O=C(NC1CCCC1)N1CC(Oc2ccc(-c3nc(-c4ccccc4)no3)cc2)C1	NPR1 antag 0.32µM, Luciferase inh inconclusive, HEK cytotox inconclusive
CCN1c2cc(C(=O)Nc3ccc(C(F)(F)F)cc3)ccc2C(=O)N2CCCCC21 (stereo unspecified)	3T3 cytotox inconclusive, HEK cytotox inconclusive
COCCn1ccc2c(C3=CCOCC3)nc(-c3cccc(NC(C)=O)c3)cc21	GPT2 inhibitor inconclusive, 3T3 cytotox inconclusive, HEK cytotox inconclusive
Cc1ccc(Nc2ccnc(N3CCCC(C(=O)NCCc4ccccc4)C3)n2)cc1 (stereo unspecified)	3T3 cytotox 28µM, HEK cytotox inconclusive (no result: NPR1 antag, Luciferase inh)
CCCC(=O)N1CCCN(c2ccnc3ccnn23)CC1	none (no result: NPR1 antag, Luciferase inh)
COCCc1noc(-c2nc(-c3ccccc3)no2)n1	Luciferase inh 20µM
O=C(Nc1ccccc1)c1ccc(Cn2ccn3nc4c(c3c2=O)CCCC4)cc1	3T3 cytotox inconclusive, HEK cytotox 15.8µM
COc1ccc(CN[C@@H]2C=C[C@@H](c3c(C)nn(-c4ccccc4)c3C)C2)cc1	Luciferase inh inconclusive, 3T3 cytotox 50µM, HEK cytotox 28µM
COc1cccc(CNC(=O)C2CCN(c3nccc(Nc4ccccc4Cl)n3)CC2)c1	3T3 cytotox inconclusive, HEK cytotox inconclusive (no result: NPR1 antag, Luciferase inh)
O=C1c2c(nc(CNc3ccccc3Cl)n2Cc2ccccc2)NCCN1CC1CC1	3T3 cytotox 89µM, HEK cytotox 100µM
COc1ccc(-c2cc(N3CCC(NC(=O)c4ccc(F)c(Cl)c4)C3)n[nH]2)cc1 (stereo unspecified)	3T3 cytotox 40µM, HEK cytotox inconclusive
Cc1cc(CN2CCC3(C2)C(=O)N(Cc2ccccc2)c2ccccc23)no1 (stereo unspecified)	3T3 cytotox inconclusive, HEK cytotox 50µM
CCOc1ccccc1NC(=O)NCCn1c(C)cnc1C1CC1	GPT2 inhibitor inconclusive (no result: NPR1 antag, Luciferase inh)
O=C(Cc1cccc(Cl)c1)NC1CCN(c2nc3ncccc3o2)C1 (stereo unspecified)	none (no result: NPR1 antag, Luciferase inh)
CCN1CCC(N2CCC(Oc3ccccc3-c3nc(-c4ccncc4)no3)C2)CC1 (stereo unspecified)	3T3 cytotox 6.3µM, HEK cytotox 13µM
CCOC(=O)[C@@H]1[C@@H](OC)C(=O)N(C)C12CCN(C(=O)c1cc(OC)c(OC)c(OC)c1)CC2	3T3 cytotox inconclusive (no result: NPR1 antag, Luciferase inh, GPT2 inhibitor)
c1cnn(-c2ccc(-c3nc(C4CCOC4)no3)cc2)c1 (stereo unspecified)	NPR1 antag inconclusive, Luciferase inh 16µM, HEK cytotox inconclusive
O=C1N(CCc2ccccc2)c2ccccc2C12CCN(Cc1ccncc1)C2 (stereo unspecified)	NPR1 antag inconclusive, GPT2 inhibitor inconclusive, 3T3 cytotox 35µM!, HEK cytotox 35µM
COCC(=O)N1CC(CNc2ccccc2)C2(C1)CN(c1ccccc1)C2 (stereo unspecified)	HEK cytotox inconclusive
O=C(C[C@@H]1CCNC[C@@H]1Cc1cc(-c2ccccc2)on1)NCc1ccc(F)cc1	GPT2 inhibitor inconclusive, 3T3 cytotox 40µM, HEK cytotox 40µM
CN(Cc1ccc(F)cc1)S(=O)(=O)c1cccs1	HEK cytotox 79µM
Cc1ccc([S+](=O)([O-])N2CCN(C(=O)c3nc4cccnc4n(C4CC4)c3=O)CC2)cc1	none (no result: NPR1 antag, Luciferase inh)

High-throughput results: PubChem BioAssay, National Center for Advancing Translational Sciences (NCATS)
